Measured values published in PubChem BioAssay AID1159580 (chemical genetic matrix, 2015).
Values joined by “and” are separate entries in the source; they are usually repeats but may differ in a detail not shown here. Equal entries are not always repeated. Screen size: about 5,500 compounds; about 2,000 (36%) were called active. Roughly 18% stayed inconclusive and do not appear here. Rule as the data show it: active = normalized growth mostly below about 0.91 (no sharp cut-off); inconclusive = no clear call, values can overlap the other calls; inactive = mostly above about 0.92. Some of the results follow.

Experiment: chemical genetic growth profiling, strain panel (AID 1159580);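 also: tested at 20 µM; growth read once vehicle control cultures reached saturation at 30 °C; 1 = growth at the plate median or of vehicle wells; lower values mean less growth of the strain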
Conditions: S. cerevisiae deletion strains, growth OD

Measured: normalized growth

O=C1CN(/N=C\c2ccc([N+](=O)[O-])o2)C(=O)N1
inactive: locus YAL013W, strain DEP1, hits give low values 0.993 | locus YAL021C, strain ccr4, hits give low values 0.98 | locus YAL026C, strain drs2, hits give low values 0.956 | locus YAL030W, strain snc1, hits give low values 0.986 | locus YBL061C, strain skt5, hits give low values 0.987 | locus YBR009C, strain hhf1, hits give low values 0.977 | locus YBR021W, strain FUR4, hits give low values 0.997 | locus YBR023C, strain chs3, hits give low values 0.982 | locus YBR171W, strain sec66, hits give low values 0.982 | locus YBR229C, strain ROT2, hits give low values 1.01 | locus YBR231C, strain swc5, hits give low values 0.977 | locus YBR279W, strain paf1, hits give low values 0.97 | locus YCL011C, strain gbp2, hits give low values 0.964 | locus YCL016C, strain dcc1, hits give low values 0.99 | locus YCL029C, strain bik1, hits give low values 1.01 | locus YCL061C, strain MRC1, hits give low values 0.986 | locus YCL069W, strain vba3, hits give low values 0.956 | locus YCR088W, strain abp1, hits give low values 0.966 | locus YDL005C, strain med2, hits give low values 0.967 | locus YDL035C, strain GPR1, hits give low values 0.978 | locus YDL040C, strain nat1, hits give low values 0.97 | locus YDL074C, strain BRE1, hits give low values 0.914 | locus YDL101C, strain DUN1, hits give low values 0.995 | locus YDL134C, strain PPH21, hits give low values 1 | locus YDL185W, strain tfp1, hits give low values 0.99 | locus YDL192W, strain arf1, hits give low values 0.991 | locus YDR001C, strain nth1, hits give low values 0.975 | locus YDR069C, strain doa4, hits give low values 0.94 | locus YDR101C, strain arx1, hits give low values 0.976 | locus YDR137W, strain rgp1, hits give low values 1.02 | locus YDR150W, strain NUM1, hits give low values 1 | locus YDR159W, strain sac3, hits give low values 0.954 | locus YDR162C, strain NBP2, hits give low values 0.99 | locus YDR195W, strain ref2 0.979 | locus YDR297W, strain sur2, hits give low values 0.983 | locus YDR318W, strain mcm21, hits give low values 0.973 | locus YDR334W, strain swr1, hits give low values 0.976 | locus YDR335W, strain msn5, hits give low values 0.986 | locus YDR388W, hits give low values 0.995 | locus YDR502C, strain sam2, hits give low values 0.974 | locus YEL003W, strain gim4, hits give low values 0.942 | locus YEL037C, strain rad23, hits give low values 0.963 | locus YEL061C, strain CIN8 (second series), hits give low values 0.969 | locus YEL061C, strain CIN8, hits give low values 0.996 | locus YER015W, strain faa2, hits give low values 0.961 | locus YER016W, strain bim1, hits give low values 0.96 | locus YER110C, hits give low values 0.99 | locus YER111C, strain swi4, hits give low values 0.981 | locus YER155C, strain BEM2, hits give low values 0.998 | locus YER167W, strain BCK2, hits give low values 0.985 | locus YFR010W, strain ubp6, hits give low values 0.942 | locus YGL078C, strain dbp3, hits give low values 0.977 | locus YGL086W, strain mad1, hits give low values 0.977 | locus YGL167C, strain pmr1, hits give low values 0.983 | locus YGL173C, strain kem1, hits give low values 0.987 | locus YGL227W, strain vid30, hits give low values 0.979 | locus YGL240W, strain doc1, hits give low values 0.922 | locus YGL248W, strain PDE1, hits give low values 1 | locus YGL253W, strain hxk2, hits give low values 0.976 | locus YGR078C, strain PAC10, hits give low values 0.975 | locus YGR135W, strain pre9, hits give low values 0.963 | locus YGR229C, strain SMI1, hits give low values 0.958 | locus YGR252W, strain gcn5, hits give low values 0.804 | locus YHR013C, strain ard1, hits give low values 0.942 | locus YHR027C, strain rpn1, hits give low values 0.985 | locus YHR030C, strain SLT2, hits give low values 0.991 and 0.902 | locus YHR079C, strain IRE1 (second series), hits give low values 0.989 | locus YHR079C, strain IRE1, hits give low values 0.91 | locus YHR094C, strain hxt1, hits give low values 0.999 | locus YHR129C, strain ARP1, hits give low values 1 | locus YHR142W, strain chs7, hits give low values 0.946 | locus YHR200W, strain rpn10, hits give low values 0.985 | locus YIL066C, strain RNR3, hits give low values 1.01 | locus YIL073C, strain SPO22, hits give low values 0.969 | locus YIL125W, strain kgd1, hits give low values 0.987 | locus YIR030C, strain dcg1, hits give low values 0.994 | locus YJL092W, strain hpr5, hits give low values 0.971 | locus YJL095W, strain BCK1 (second series), hits give low values 0.982 | locus YJL095W, strain BCK1, hits give low values 0.969 and 0.892 | locus YJL115W, strain asf1, hits give low values 0.951 | locus YJL129C, strain trk1, hits give low values 0.968 | locus YJL134W, strain LCB3, hits give low values 1 | locus YJL154C, strain vps35, hits give low values 0.971 | locus YJL164C, strain tpk1, hits give low values 0.957 | locus YJL166W, strain qcr8, hits give low values 0.964 | locus YJL168C, strain set2, hits give low values 0.989 | locus YJL187C, strain SWE1 (second series), hits give low values 1.01 | locus YJL187C, strain SWE1, hits give low values 0.973 | locus YJR043C, strain POL32, hits give low values 0.979 | locus YJR066W, strain TOR1, hits give low values 0.87
active: locus YDR392W, strain spt3, hits give low values 0.68 | locus YER155C, strain BEM2 (second series), hits give low values 0.854
